Screening data as filed in PubChem BioAssay.
CYP2C9 act: CYP2C9 (human) activation | recombinant CYP2C9, luciferin-H conversion, luminescence; active compounds read high; factor 1 = untreated enzyme, 0 = blocked | activation factor at 5 µM | hit rate 1.4% among 96,000;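 active means activation factor of 2 or more for CYP2C9 at a 5 µM dose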;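 further: 0 = sulfaphenazole-blocked wells and 1 = vehicle-only wells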
sEH act: increases human soluble epoxide hydrolase activity | activation, % at 2 µM | purified human sEH enzymatic activity, activator screen | hit rate 0.04% among 91,000; in the data active means activation above about 37%
sEH inhibitor: blocks human soluble epoxide hydrolase activity | recombinant human sEH enzymatic activity assay | P34913 | inhibition, % at 2 µM | hit rate 0.34% among 91,000; in the data active means inhibition above about 80%
CYP2C19 act: increases human CYP2C19 enzyme activity | P33261 | recombinant CYP2C19, luciferin-H EGE luminescence; active compounds read high; 0 = fully inhibited enzyme, 1 = untreated enzyme | AID 1025 | 96,000 tested, under 10 active | activation factor at 5 µM;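 active means activation factor of at least 2 at 5 µM in the primary screen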;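 further: 0 = wells with 2.5 mM tranylcypromine and 1 = vehicle-only wells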
Target sequence (P33261 whole entry, looked up): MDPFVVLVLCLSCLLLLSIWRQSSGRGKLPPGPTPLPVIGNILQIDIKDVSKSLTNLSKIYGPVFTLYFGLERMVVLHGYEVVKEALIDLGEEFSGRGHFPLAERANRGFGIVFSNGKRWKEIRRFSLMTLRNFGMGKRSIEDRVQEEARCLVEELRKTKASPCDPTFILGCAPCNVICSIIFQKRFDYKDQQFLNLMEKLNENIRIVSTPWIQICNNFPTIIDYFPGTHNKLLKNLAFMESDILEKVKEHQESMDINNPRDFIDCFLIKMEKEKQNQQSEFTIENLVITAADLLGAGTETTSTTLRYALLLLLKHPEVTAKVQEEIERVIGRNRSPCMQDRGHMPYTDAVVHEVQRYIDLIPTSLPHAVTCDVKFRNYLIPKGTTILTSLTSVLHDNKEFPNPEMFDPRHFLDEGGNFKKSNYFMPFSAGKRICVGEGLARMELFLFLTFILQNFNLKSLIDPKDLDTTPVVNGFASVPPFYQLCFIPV
CYP2C9 inh: human CYP2C9 inhibition. AID 777. inhibition, % at 5 µM. hit rate 20% among 96,000. CYP2C9 Supersomes, luciferin-H conversion, luminescence. P11712;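 active means blocking of liver enzyme CYP2C9 beyond about 50% at 5 µM, limit read from the data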
CYP2C19 inhib: inhibitors of human CYP2C19. P33261. CYP2C19 Supersomes, luciferin-H EGE luminescence, 30 min. inhibition, % at 5 µM. hit rate 21% among 96,000. AID 778;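 active means CYP2C19 inhibition above a set limit at 5 µM in the primary screen, cut at about 50% in these data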;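 further: plate controls were negative control wells for no effect and 2.5 mM tranylcypromine positive control for full effect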
Starred values were filed as active, the others as inactive; / = no result given. Hits are enriched below; roughly 27% of the tested compounds scored in any of these assays.

SMILES | CYP2C9 act | sEH act | sEH inhibitor | CYP2C19 act | CYP2C9 inh | CYP2C19 inhib
CCOC(=O)C1=C(C)NC(=S)N(C(C)=O)C1c1ccc(Cl)cc1 (centres undefined) | / | -1 | 4 | / | / | /
O=C(NC(C(=O)c1ccccc1)n1c(=O)cc[nH]c1=S)c1ccccc1 (centres undefined) | / | -7 | 7 | / | / | /
O=C(CN1CCN(C(c2ccccc2)c2ccccc2)CC1)NC(=O)NCc1ccco1 | 2* | -1 | 1 | 0.9 | -96 | 7
S=C(c1ccc[nH]1)N1CCOCC1 | / | -9 | 9 | / | / | /
c1ccc2c(c1)NC(CN1CCOCC1)CO2 (centres undefined) | 1.1 | 22 | -17 | 0.5 | -9 | 53*
CCOc1ccc(N2CC(C(=O)Nc3ccc(S(=O)(=O)N4CCOCC4)cc3)CC2=O)cc1 (centres undefined) | 0.4 | / | / | 0.8 | 57* | 22
COc1ccc2nc(Nc3ccc4c(c3)OCO4)sc2c1 | 0.8 | 15 | -18 | 0.3 | 21 | 65*
Cc1oc2c(CN3CCCC3)c(O)ccc2c(=O)c1-c1ccc(Cl)cc1 | 0.9 | -6 | 7 | 1 | 7 | 4
CCOC(=O)C1CCCN(C(=O)CCCn2nc(C)n3c(cc4sccc43)c2=O)C1 (centres undefined) | 0.5 | 8 | -8 | 0.7 | 46 | 32
CCC1S/C(=C(\C#N)C(=O)NCc2ccco2)N(c2ccc(Br)cc2)C1=O (centres undefined) | 0.5 | -9 | 6 | 0.6 | 51* | 43
CCN(CC)c1ccc(NC(=O)Cn2cc3c(n2)CCC(C)C3)c(C)c1 (centres undefined) | 1 | / | / | 0.9 | -5 | 10
CCOc1cc(C)c(C(C)C)cc1S(=O)(=O)n1ccc(C)n1 | 0.6 | 2 | -4 | 0.5 | 38 | 54*
CCC(c1nnnn1CS(=O)(=O)c1ccc(C)cc1)N1CCN(c2nc3ccccc3s2)CC1 (centres undefined) | 0.5 | 4 | -5 | 0.9 | 48 | 13
COc1ccc(CNc2oc(COc3ccccc3)nc2C#N)cc1 | 0.3 | 0 | 2 | 0.5 | 66* | 53*
CC(=O)Nc1ccc(S(=O)(=O)Nc2ncccn2)cc1 | 1 | / | / | 1 | -1 | 4
O=C1C=C(c2ccccc2)OC(=O)C1C(=O)c1ccccc1 (centres undefined) | / | -7 | 10 | / | / | /
Cc1ccc(CN2CCN(c3ncccn3)CC2)o1 | 0.7 | -12 | 10 | 0.3 | 31 | 68*
CCCCCCSC1=C(C#N)C(=O)NC2(CCCCC2)S1 | / | -8 | 10 | / | / | /
OC(COc1ccccc1)CN1CCOCC1 (centres undefined) | / | -5 | 8 | / | / | /
Cc1ccc(S(=O)(=O)N2CCN(C(=O)c3c(C)nn(-c4ccccc4)c3Cl)CC2)cc1 | 0.5 | / | / | 0.8 | 50* | 17
O=C(COC(=O)Cc1cn2ccsc2n1)NC12CC3CC(CC(C3)C1)C2 | 0.7 | -15 | 14 | 0.4 | 34 | 59*
Cc1cc(NC(=O)c2cc3ccccc3oc2=O)no1 | 0.9 | -7 | 10 | 0.9 | 10 | 14
O=C(CSc1nnnn1-c1ccc2c(c1)OCCO2)c1cccc2c1OCCO2 | 0.7 | -4 | 2 | 0.3 | 29 | 71*
COc1ccccc1NC(=O)Cn1cnc2c(cnn2-c2ccc(C)c(C)c2)c1=O | 0.9 | -2 | 3 | 1 | 14 | 2
FC(F)(F)c1cc(-c2ccco2)nc(NCc2ccccc2)n1 | 0.6 | / | / | 0.9 | 36 | 14
SMILES | CYP2C9 act | sEH act | sEH inhibitor | CYP2C19 act | CYP2C9 inh | CYP2C19 inhib
O=C(Cn1ncc2c(=O)oc3ccccc3c21)N1CCCN(Cc2ccccc2F)C1 | 0.8 | / | / | 1 | 18 | -1
CCNC(=O)NC(C(=O)OC)C12CC3CC(CC(C3)C1)C2 (centres undefined) | 1 | 6 | -6 | 0.7 | -4 | 30
CC1=C(C(=O)OC(C)C)C(c2ccc(F)cc2)NC(=O)N1 (centres undefined) | 0.7 | -4 | 6 | 0.2 | 30 | 85*
CCOc1ccc(NC(=O)Cn2nnc(-c3ccccc3NC(=O)C3CC3)n2)cc1 | 0.6 | -9 | 8 | 0.2 | 36 | 82*
O=C(Oc1c(CN2CCOCC2)cc(Cl)c2cccnc12)c1ccc(F)cc1 | 0.4 | 7 | -4 | 0.7 | 62* | 34
O=C(Nc1cccc2ccccc12)c1ccc(Cn2cc(Cl)cn2)cc1 | 2.6* | 4 | -3 | 0.9 | -156 | 15
CC(=O)CC(C)(C)n1nnc(-c2ccccc2)n1 | 0.9 | 15 | -13 | 0.4 | 12 | 62*
COc1cccc(NC(=O)CC2SC(=Nc3ccccc3)NC2=O)c1 (centres undefined) | 0.3 | 6 | -4 | 0.4 | 70* | 63*
O=C(O)CC(NS(=O)(=O)c1ccc(Br)cc1)c1ccco1 (centres undefined) | 1.1 | 9 | -10 | 1.1 | -10 | -12
O=C(CSc1nnc(-c2ccc(F)cc2)o1)Nc1ccc(S(=O)(=O)N2CCCC2)cc1 | 0.8 | -22 | 23 | 0.9 | 18 | 6
CCOC(=O)c1c(C)oc2c1c(C(c1cccnc1)N1CCN(C)CC1)c(O)c1ccccc12 (centres undefined) | 0.8 | / | / | 0.4 | 16 | 63*
O=C(c1ccc(F)cc1)N1CCCCC(Sc2nnnn2-c2ccccc2)C1=O (centres undefined) | 0.3 | -4 | 7 | 0.3 | 74* | 73*
CCS(=O)(=O)Nc1ccc(C(=O)c2ccccc2)cc1 | / | 2 | 1 | / | / | /
Cc1ccc(S(=O)(=O)N(C)Cc2nc(-c3ccncc3)no2)cc1 | 0.3 | 2 | -4 | 0.1 | 69* | 92*
O=c1[nH]c2cc(Cl)ccc2n1-c1ccccc1 | 0.9 | -3 | 3 | 0.5 | 14 | 50*
CCOc1ccc(CNC(=S)N/N=C\c2ccc([N+](=O)[O-])cc2)cc1 | 0.7 | -5 | 5 | 0.7 | 30 | 31
COc1ccc(S(=O)(=O)Nc2ccc(S(=O)(=O)Nc3ccc(F)cc3)cc2)cc1C | / | 6 | 0 | / | / | /
COc1cc(C(C#N)N2N=C(c3ccccc3)CC2c2ccccc2)ccc1O (centres undefined) | 0.4 | -2 | 2 | 0.7 | 58* | 33
CCOC(=O)c1c(-c2ccc(C)o2)csc1NC(=S)NC(=O)c1ccccc1Br | 0.3 | 12 | -14 | 0.8 | 71* | 25
Cc1ccc(-c2noc(CN(C(=O)CCN3C(=O)c4ccccc4C3=O)C(C)C)n2)cc1 | 0.7 | -9 | 11 | 0.8 | 31 | 24
CCN1C(=O)c2cccc3cccc1c23 | 4.1* | 7 | -8 | 0.6 | -306 | 40
CCOC(=O)C1=C(C)N=C2SC(C)C(=O)N2C1/C=C/c1ccccc1OC (centres undefined) | 0.2 | 0 | 0 | 0.5 | 80* | 49
O=C1CC(c2ccccc2)CCc2sccc2N1 (centres undefined) | 0.7 | 18 | -23 | 0.3 | 26 | 66*
O=C(CSc1nnc(CCCO)n1-c1ccccc1)NCCc1ccccc1 | 0.9 | 0 | 4 | 0.8 | 10 | 21
O=C(O)C1SCCN1S(=O)(=O)c1ccc2ccccc2c1 (centres undefined) | / | 17 | -14 | / | / | /
Cc1cccc(Nc2nc(N)nc(CN3CCC(C)CC3)n2)c1C | / | -4 | 0 | / | / | /
Cc1cc(NC(=O)CSc2ccc(-c3ccccc3)nn2)no1 | 0.7 | -5 | 4 | 0.6 | 35 | 44
O=S(=O)(Nc1cnc2ccccc2c1)N1CCCCCC1 | 0.9 | -3 | 1 | 0.4 | 13 | 57*
CCOc1ccc(N2C(=O)Nc3ccccc3C2(O)C(=O)NCc2ccc3c(c2)OCO3)cc1 (centres undefined) | 2.4* | 9 | -12 | 0.8 | -141 | 19
